Where “and” joins values, the source holds several entries; their conditions need not be identical. Equal entries are not always repeated.
Each compound was assayed on HT29 RNF43 G659fs (RNF43 659mut, CRISPR-edited) (assay: cell viability activity relative to DMSO (negative = inhibition); higher = more viable cells (less growth inhibition)). Settings: 5 µM; 96 h.
Protocol: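 Broad Repurposing Library primary screen at a single dose of 5 uM. HT29 sg-Ctrl and HT29 RNF43 G659fs CRISPR-edited isogenic cells were seeded at 2500 cells/well in 384-well plates in duplicate and treated for 96 h. Viability was read by CellTiter-Glo and reported as % activity relative to DMSO, with MG132 as the positive control (negative = growth inhibition).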

Structure (SMILES) | cell viability activity
C[C@@H](Oc1cc(-n2cnc3ccc(CN4CCN(C)CC4)cc32)sc1C(N)=O)c1ccccc1C(F)(F)F | -89.5%
CCC(=O)N1CCN(c2ccc(-n3c(=O)ccc4cnc5ccc(-c6cnc7ccccc7c6)cc5c43)cc2C(F)(F)F)CC1 | -56.6%
CCN1CCN(Cc2ccc(Nc3ncc(F)c(-c4cc(F)c5nc(C)n(C(C)C)c5c4)n3)nc2)CC1 | -49.8%
CC1(C)CC(=O)c2c(C(F)(F)F)nn(-c3ccc(C(N)=O)c(N[C@H]4CC[C@H](O)CC4)c3)c2C1 | -86.4%
O=C(NC1CCNCC1)c1n[nH]cc1NC(=O)c1c(Cl)cccc1Cl | -82.8%
CN(C)C/C=C/C(=O)Nc1ccc(C(=O)Nc2cccc(Nc3ncc(Cl)c(-c4c[nH]c5ccccc45)n3)c2)cc1 | -87.2%
COc1cc2ncn(-c3cc(OCc4ccccc4C(F)(F)F)c(C(N)=O)s3)c2cc1OC | -72.5%
CO[C@@H]1[C@H](N(C)C(=O)c2ccccc2)C[C@H]2O[C@]1(C)n1c3ccccc3c3c4c(c5c6ccccc6n2c5c31)C(=O)NC4 | -53.8%
CO[C@H]1C(=O)[C@]2(C)[C@@H](OC)C[C@H]3OC[C@@]3(OC(C)=O)[C@H]2[C@H](OC(=O)c2ccccc2)[C@]2(O)C[C@H](OC(=O)[C@H](O)[C@@H](NC(=O)OC(C)(C)C)c3ccccc3)C(C)=C1C2(C)C | -45%
Cc1ncc(-c2ccnc(Nc3ccc(S(C)(=O)=O)cc3)n2)n1C(C)C | -91.5%
N#CC1(c2ccc(NC(=O)c3cccnc3NCc3ccncc3)cc2)CCCC1 | -45.5%
CN1CCc2c(c3ccccc3n2Cc2ccccc2)C1 | -59.2%
O=C(Nc1ccccc1-c1cn2c(CN3CCNCC3)csc2n1)c1cnc2ccccc2n1 | -74.8%
Cc1nc(Nc2ncc(C(=O)Nc3c(C)cccc3Cl)s2)cc(N2CCN(CCO)CC2)n1 | -65.9%
COc1cccc2c1C(=O)c1c(O)c3c(c(O)c1C2=O)C[C@@](O)(C(C)=O)C[C@@H]3O[C@H]1C[C@H](N)[C@H](O)[C@H](C)O1 | -97.7% and -94% and -93.6%
CC(C)n1nc(-c2ccc3oc(N)nc3c2)c2c(N)ncnc21 | -74.9%
COc1cc2nc(N3CCC(N4CCCCC4)CC3)nc(NC3CCCCCC3)c2cc1OC | -93.5%
O=C(NC1CCN(CCCCC2(C(=O)NCC(F)(F)F)c3ccccc3-c3ccccc32)CC1)c1ccccc1-c1ccc(C(F)(F)F)cc1 | -95.7%
C=C1/C(=C\C=C2/CCC[C@]3(C)[C@@H]([C@H](C)CCCC(C)C)CC[C@@H]23)C[C@@H](O)C[C@@H]1O | -54.3%
CCCCCCCCc1ccc(CCC(N)(CO)CO)cc1 | -97.8%

Structure (SMILES) | cell viability activity
CCN(CC)CC1CCN(c2ncc3ncnc(Nc4ccc(F)c(Cl)c4)c3n2)CC1 | -37.1%
CCNCCCNCCCCNCCCNCC | -31%
CCCCC(=O)O[C@H]1CC[C@H]2[C@@H]3CCc4cc(O)ccc4[C@H]3CC[C@]12C | -22.9%
Nc1nc(=S)c2ncn([C@@H]3O[C@H](CO)[C@@H](O)[C@H]3O)c2[nH]1 | -80.3%
COc1ccc(-c2ccc3c(N4CCOC[C@@H]4C)nc(N4CCOC[C@@H]4C)nc3n2)cc1CO | -71.9%
CC(C)c1cc(CNc2nc(Nc3cc(C4CC4)[nH]n3)cc(N3CCN(C)CC3)n2)on1 | -86.1%
CCCCCCCCCc1ccc(OCCOCCOCCOCCOCCOCCOCCOCCOCCO)cc1 | -55.9%
CCCCNc1ncc2c(-c3ccc(CN4CCN(C)CC4)cc3)cn([C@H]3CC[C@H](O)CC3)c2n1 | -89.4%
CC(C)[C@](O)(c1ccc2cc(OC(F)F)c(OC(F)F)cc2c1)c1c[nH]nn1 | -54.8%
COc1cc(N2CCC(N3CCN(C)CC3)CC2)ccc1Nc1ncc(Cl)c(Nc2ccccc2P(C)(C)=O)n1 | -82.9%
CCN(c1cc(C#CCN2CCOCC2)cc(C(=O)NCc2c(C)cc(C)[nH]c2=O)c1C)[C@H]1CC[C@H](N(C)CCOC)CC1 | -37.5%
Clc1ccc(C2(c3ccc(-c4cn[nH]c4)cc3)CCNCC2)cc1 | -71.5%
C[C@H]1O[C@@H](O[C@H]2CC[C@@]3(C)[C@H](CC[C@@H]4[C@@H]3C[C@@H](O)[C@]3(C)[C@@H](C5=CC(=O)OC5)CC[C@]43O)C2)C[C@H](O)[C@@H]1O[C@H]1C[C@H](O)[C@H](O[C@H]2C[C@H](O)[C@H](O[C@@H]3O[C@H](CO)[C@@H](O)[C@H](O)[C@H]3O)[C@@H](C)O2)[C@@H](C)O1 | -90.5%
COC[C@H](NC(=O)c1cnc(C)s1)C(=O)N[C@@H](COC)C(=O)N[C@@H](Cc1ccccc1)C(=O)[C@@]1(C)CO1 | -95.3%
CC(C)/N=c1\cc2n(-c3ccc(Cl)cc3)c3ccccc3nc-2cc1Nc1ccc(Cl)cc1 | -75.3%
Cc1ccc(S(=O)(=O)C=CC#N)cc1 | -98.8%
CCc1cccc(CC)c1NC(=O)N1Cc2[nH]nc(NC(=O)c3ccc(N4CCN(C)CC4)cc3)c2C1 | -46.8%
O=C(c1cccc(Cl)c1F)N1CCN(Cc2cccc(Nc3nccs3)n2)CC1 | -27.7%
CN(C)/N=N/c1[nH]cnc1C(N)=O | -31.5%
Cc1cc(Nc2ncc(Cl)c(Nc3ccccc3S(=O)(=O)C(C)C)n2)c(OC(C)C)cc1C1CCNCC1 | -97.2%

Source: the supplement of paper PMC9177965
